Several values for one entry are separate records, joined by “and”; a condition that tells them apart may be missing. Equal values may be shown once. For some of these results: Entries with a potency or affinity are not part of this list.

The target in experiment [1] is T1, Methionyl-tRNA synthetase, putative (Leishmania donovani (strain BPK282A1)) (UniProt E9BF75).
T1 sequence (whole entry): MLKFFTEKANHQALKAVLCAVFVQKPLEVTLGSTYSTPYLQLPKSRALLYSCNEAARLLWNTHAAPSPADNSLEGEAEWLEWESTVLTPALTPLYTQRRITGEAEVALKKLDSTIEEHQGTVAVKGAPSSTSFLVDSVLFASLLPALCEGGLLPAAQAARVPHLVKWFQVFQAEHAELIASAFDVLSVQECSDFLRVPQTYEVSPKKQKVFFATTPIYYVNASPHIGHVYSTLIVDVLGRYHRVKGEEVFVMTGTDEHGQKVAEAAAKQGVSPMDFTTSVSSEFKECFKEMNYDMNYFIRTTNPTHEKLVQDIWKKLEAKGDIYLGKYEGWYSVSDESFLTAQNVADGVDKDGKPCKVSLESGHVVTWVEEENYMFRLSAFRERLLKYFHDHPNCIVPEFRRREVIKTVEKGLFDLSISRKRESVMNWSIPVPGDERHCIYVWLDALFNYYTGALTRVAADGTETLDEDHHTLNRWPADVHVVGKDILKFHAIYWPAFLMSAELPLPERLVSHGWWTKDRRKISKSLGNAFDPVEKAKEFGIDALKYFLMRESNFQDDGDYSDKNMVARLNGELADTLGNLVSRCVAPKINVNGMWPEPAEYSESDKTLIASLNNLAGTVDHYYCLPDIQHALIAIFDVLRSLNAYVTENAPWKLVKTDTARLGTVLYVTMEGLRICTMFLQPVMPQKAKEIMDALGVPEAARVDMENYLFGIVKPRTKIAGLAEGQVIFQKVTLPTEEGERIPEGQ
The experiment can be described thus: Leishmania donovani Methionine tRNA synthetase (LdMetRS):v7. Dose response assay. It counts as functional. The arrangement: conc 80 nM, time 150 minutes.

For experiment [2], the target named is AMP-activated protein kinase, AMPK (Homo sapiens) (UniProt P54646+O43741+P54619+Q9UGJ0+Q9Y478+Q13131+Q9UGI9). The experiment in a line: AMP-dependent Kinase enzyme assay. An in vitro enzyme assay that detects ADP turnover that is directly proportional to AMPK activity. This uses naive AMPK that is activated during the assay with MK-8722. The arrangement: scale not given: direction of the effect not stated beside the values. In kind it is functional. As to conditions: 30 µM.

Experiment [3] addresses Protein translocase subunit SecA (Escherichia coli (strain K12)) (UniProt P10408). The experiment can be described thus: Assay to Identify E. coli SecA ATPase Inhibitors. In kind it is functional. As to conditions: 30 µM. The arrangement: scale not given: direction of the effect not stated beside the values.
Experiment [4] concerns the target T2, Ubiquitin-activating enzyme e1, putative (Leishmania donovani (strain BPK282A1)) (UniProt E9BSI1).
T2 sequence (whole entry): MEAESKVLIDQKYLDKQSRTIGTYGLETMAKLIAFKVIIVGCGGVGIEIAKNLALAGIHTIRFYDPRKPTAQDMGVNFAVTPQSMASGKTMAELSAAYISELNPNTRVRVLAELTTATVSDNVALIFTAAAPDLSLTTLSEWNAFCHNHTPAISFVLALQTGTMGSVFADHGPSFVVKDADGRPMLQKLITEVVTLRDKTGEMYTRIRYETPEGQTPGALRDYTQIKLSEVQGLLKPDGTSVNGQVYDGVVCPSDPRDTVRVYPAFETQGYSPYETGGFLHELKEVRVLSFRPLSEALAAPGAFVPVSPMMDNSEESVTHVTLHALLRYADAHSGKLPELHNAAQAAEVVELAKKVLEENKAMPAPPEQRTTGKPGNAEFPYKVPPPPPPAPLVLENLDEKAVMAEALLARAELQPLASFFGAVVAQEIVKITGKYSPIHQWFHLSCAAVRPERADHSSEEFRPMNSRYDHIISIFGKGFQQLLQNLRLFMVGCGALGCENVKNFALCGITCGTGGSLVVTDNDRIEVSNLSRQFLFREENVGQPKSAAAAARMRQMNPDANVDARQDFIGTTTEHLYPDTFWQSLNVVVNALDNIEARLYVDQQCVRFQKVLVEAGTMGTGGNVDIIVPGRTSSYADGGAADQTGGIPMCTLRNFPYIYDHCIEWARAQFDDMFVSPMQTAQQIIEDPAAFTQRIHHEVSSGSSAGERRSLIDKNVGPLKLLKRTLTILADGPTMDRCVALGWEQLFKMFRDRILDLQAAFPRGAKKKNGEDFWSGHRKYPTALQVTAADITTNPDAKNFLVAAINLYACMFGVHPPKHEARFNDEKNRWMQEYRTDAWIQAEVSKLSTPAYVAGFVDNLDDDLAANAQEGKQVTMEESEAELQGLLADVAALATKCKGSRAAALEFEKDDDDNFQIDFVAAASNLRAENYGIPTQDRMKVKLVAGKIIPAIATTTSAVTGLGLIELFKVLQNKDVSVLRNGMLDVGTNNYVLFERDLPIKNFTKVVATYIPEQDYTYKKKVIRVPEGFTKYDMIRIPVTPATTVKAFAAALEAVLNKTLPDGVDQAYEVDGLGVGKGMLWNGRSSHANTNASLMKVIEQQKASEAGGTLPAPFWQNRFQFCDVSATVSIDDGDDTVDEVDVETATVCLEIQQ
The experiment can be described thus: Leishmania donovani Ubiquitin Activating Enzyme (LdE1). It counts as functional. The arrangement: scale not given: direction of the effect not stated beside the values. As to conditions: 30 µM.

Experiment [5] concerns the target Sialic acid-binding Ig-like lectin 9 (Homo sapiens) (UniProt Q9Y336). The experiment in a line: Hs-Siglec9 ALPHAscreen SOP 20170721. The arrangement: scale not given: direction of the effect not stated beside the values. As to conditions: 10 µM.
Experiment [6] relates to Trypanosoma cruzi. The experiment can be described thus: Trypanosoma cruzi phosphomannomutase and mannose-1-phosphate guanylyltransferase assay. The arrangement: scale not given: direction of the effect not stated beside the values. In kind it is functional. As to conditions: 10 µM.
In experiment [7] the target is T3, Arginase-2, mitochondrial (Homo sapiens) (UniProt P78540).
T3 sequence (whole entry): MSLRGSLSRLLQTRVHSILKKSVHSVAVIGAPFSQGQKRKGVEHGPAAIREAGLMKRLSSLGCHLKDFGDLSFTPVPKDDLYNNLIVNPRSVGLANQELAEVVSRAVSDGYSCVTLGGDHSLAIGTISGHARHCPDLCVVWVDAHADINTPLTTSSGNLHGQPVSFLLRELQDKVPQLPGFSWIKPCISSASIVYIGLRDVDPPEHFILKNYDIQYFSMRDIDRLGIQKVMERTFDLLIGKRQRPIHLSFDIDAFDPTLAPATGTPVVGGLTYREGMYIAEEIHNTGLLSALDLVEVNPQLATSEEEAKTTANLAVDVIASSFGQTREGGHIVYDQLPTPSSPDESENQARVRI
The experiment in a line: in vitro enzyme assay to detect the production of urea directly proportional to the activity of Arginase II. In kind it is functional. Also noted: scale not given: in the data most compounds retested in dose-response had high values. As to conditions: 33.3 µM.

Experiment [8] concerns the target T4, Proteasome subunit beta (Trypanosoma cruzi) (UniProt O96673).
T4 sequence (whole entry): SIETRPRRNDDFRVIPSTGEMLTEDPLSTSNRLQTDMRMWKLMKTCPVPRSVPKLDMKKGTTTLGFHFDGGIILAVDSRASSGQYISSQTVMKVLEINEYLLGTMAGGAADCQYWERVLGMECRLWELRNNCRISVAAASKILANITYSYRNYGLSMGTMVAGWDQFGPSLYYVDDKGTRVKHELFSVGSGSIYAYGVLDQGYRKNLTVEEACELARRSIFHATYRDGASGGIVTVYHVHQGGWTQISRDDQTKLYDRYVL
The experiment can be described thus: Trypanosoma cruzi proteasome chymotrypsin-like activity (TcProtChymo) assay. The arrangement: scale not given: in the data most compounds retested in dose-response had high values. In kind it is functional. As to conditions: 9.37 µM.

For experiment [9], the system named is N/A. The experiment can be described thus: Trypanosoma cruzi proteasome luciferase counter-screen. It counts as functional. Also noted: scale not given: direction of the effect not stated beside the values. The following applies: 9.37 µM.
Experiment [10] is filed under the species Homo sapiens. The experiment in a line: To identify inhibition of the IFN signalling (Jak-Stat) pathway via expression of an eGFP reporter gene under the control of an IFN-stimulated response element (ISRE) containing MxA promoter. Also noted: scale not given: direction of the effect not stated beside the values. As to conditions: 30 µM. It counts as functional.

For experiment [11], the target named is T5, Tyrosyl-tRNA synthetase, putative (Trypanosoma cruzi (strain CL Brener)) (UniProt Q4DSP6).
T5 sequence (whole entry): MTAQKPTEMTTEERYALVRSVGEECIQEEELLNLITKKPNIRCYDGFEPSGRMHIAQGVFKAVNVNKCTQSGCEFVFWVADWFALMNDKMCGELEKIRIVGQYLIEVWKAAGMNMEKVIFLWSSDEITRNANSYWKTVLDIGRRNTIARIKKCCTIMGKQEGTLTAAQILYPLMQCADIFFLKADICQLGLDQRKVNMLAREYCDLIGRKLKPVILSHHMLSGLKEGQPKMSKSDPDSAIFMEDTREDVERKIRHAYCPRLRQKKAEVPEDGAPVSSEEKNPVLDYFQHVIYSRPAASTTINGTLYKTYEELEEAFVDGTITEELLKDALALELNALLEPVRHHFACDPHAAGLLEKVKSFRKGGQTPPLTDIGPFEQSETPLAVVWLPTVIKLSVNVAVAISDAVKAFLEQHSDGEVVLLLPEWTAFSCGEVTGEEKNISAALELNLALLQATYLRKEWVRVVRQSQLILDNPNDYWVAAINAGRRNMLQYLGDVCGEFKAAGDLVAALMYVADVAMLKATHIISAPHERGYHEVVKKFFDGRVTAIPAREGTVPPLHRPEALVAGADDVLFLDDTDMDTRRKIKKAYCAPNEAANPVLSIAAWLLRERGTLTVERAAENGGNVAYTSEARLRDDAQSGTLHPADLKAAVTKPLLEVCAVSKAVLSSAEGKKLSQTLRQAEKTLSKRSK
The experiment can be described thus: Trypanosoma cruzi tyrosyl tRNA synthetase (TcYRS) _High Tyrosine SOP. The arrangement: scale not given: in the data most compounds retested in dose-response had high values. The following applies: 30 µM. It counts as functional.

The target of experiment [12] is T5, Tyrosyl-tRNA synthetase, putative (Trypanosoma cruzi (strain CL Brener)). The experiment in a line: Trypanosoma cruzi tyrosyl tRNA synthetase (TcYRS) SOP. The arrangement: scale not given: direction of the effect not stated beside the values. It counts as functional. As to conditions: 30 µM.
The target in experiment [13] is Chromo domain-containing protein 1 (Saccharomyces cerevisiae (strain ATCC 204508 / S288c) (Baker's yeast)) (UniProt P32657). The experiment in a line: ScCHD-1 Enzyme Inhibition Assay. In kind it is functional. The arrangement: scale not given: in the data most compounds retested in dose-response had high values. The following applies: 30 µM.
Chromo domain-containing protein 1 (Saccharomyces cerevisiae (strain ATCC 204508 / S288c) (Baker's yeast)), sequence (P32657 whole entry, the tested form may be a part): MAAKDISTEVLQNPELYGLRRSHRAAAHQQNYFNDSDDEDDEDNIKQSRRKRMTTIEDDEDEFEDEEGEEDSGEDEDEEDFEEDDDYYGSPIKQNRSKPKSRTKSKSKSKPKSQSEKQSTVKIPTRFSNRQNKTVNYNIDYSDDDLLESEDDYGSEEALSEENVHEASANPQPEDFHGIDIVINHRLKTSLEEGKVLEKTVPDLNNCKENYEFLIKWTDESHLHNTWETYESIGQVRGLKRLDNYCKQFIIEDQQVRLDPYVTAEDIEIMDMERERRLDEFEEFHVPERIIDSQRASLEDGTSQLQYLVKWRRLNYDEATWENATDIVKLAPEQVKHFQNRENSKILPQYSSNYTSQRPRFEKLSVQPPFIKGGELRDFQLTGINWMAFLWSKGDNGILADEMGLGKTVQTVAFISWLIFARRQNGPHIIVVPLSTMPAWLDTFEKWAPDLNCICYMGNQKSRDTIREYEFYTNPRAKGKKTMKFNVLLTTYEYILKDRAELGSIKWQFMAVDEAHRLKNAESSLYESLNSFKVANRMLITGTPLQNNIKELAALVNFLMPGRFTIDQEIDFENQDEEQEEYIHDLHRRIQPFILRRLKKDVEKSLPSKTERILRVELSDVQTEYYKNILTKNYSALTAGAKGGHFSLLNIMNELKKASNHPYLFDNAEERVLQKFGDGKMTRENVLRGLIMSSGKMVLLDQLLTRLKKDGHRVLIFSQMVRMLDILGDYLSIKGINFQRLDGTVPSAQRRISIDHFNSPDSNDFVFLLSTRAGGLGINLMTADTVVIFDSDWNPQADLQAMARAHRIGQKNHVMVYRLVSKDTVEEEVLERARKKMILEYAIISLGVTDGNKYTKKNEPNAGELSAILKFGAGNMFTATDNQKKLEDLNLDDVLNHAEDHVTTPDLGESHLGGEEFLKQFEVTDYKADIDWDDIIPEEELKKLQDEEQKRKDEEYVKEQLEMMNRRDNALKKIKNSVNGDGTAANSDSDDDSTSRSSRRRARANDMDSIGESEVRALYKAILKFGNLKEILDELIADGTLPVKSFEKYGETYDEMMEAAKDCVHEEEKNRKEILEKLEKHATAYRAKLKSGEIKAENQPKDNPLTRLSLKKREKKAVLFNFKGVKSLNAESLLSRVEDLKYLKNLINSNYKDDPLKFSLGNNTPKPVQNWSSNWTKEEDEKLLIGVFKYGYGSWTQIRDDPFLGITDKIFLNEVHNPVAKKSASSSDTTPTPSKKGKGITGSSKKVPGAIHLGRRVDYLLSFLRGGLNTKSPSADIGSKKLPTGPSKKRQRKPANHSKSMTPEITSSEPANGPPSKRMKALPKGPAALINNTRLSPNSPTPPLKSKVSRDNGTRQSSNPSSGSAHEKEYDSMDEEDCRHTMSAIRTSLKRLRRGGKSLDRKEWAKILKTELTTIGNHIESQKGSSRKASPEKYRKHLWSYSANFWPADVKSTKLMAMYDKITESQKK

Sialic acid-binding Ig-like lectin 9 (Homo sapiens), sequence (Q9Y336 whole entry): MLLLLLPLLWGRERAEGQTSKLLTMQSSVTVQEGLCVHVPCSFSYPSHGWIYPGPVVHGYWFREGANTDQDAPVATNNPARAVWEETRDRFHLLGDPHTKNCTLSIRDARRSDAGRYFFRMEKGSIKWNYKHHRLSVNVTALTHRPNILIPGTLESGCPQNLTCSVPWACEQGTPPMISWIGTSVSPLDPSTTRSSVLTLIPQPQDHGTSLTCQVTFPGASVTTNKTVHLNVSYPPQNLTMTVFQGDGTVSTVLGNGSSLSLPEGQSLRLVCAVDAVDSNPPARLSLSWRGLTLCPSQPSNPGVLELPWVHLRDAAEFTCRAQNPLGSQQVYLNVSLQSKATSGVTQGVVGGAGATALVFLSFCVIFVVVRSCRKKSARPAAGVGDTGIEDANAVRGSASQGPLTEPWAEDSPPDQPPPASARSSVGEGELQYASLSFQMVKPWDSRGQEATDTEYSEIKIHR
Protein translocase subunit SecA (Escherichia coli (strain K12)), sequence (P10408 whole entry): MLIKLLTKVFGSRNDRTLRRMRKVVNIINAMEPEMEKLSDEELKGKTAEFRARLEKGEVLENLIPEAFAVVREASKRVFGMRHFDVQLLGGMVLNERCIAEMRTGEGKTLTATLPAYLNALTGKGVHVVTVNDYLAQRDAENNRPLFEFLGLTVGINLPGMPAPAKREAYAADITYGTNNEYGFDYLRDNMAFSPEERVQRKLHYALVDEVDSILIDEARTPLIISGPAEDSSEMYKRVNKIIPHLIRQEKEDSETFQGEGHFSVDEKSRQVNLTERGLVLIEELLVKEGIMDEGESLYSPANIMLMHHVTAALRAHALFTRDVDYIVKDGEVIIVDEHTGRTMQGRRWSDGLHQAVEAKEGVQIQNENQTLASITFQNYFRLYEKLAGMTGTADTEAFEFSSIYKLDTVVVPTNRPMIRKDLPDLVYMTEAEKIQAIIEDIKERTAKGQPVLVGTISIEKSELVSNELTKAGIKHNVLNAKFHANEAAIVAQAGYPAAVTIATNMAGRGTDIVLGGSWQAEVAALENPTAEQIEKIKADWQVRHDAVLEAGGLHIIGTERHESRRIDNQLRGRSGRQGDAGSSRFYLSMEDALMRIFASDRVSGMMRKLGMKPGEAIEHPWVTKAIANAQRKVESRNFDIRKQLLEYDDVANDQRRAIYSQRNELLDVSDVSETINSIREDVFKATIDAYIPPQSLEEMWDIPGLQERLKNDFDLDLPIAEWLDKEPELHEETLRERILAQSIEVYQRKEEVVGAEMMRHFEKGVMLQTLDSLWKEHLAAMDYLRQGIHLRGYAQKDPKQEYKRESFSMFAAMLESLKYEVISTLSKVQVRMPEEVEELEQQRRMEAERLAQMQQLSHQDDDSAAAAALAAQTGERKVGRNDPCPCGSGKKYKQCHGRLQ

Regarding `CC1CCN(c2ccc(C(=O)N3CCCC3c3ccc[nH]3)cn2)CC1` (stereo not drawn), the PXC50 in experiment [1] (BOTTOM 1.515439463, HILLSLOPE 1.666598775, MAX_EFFECT 83.87715931, TOP 100.0) turned out to be 4.46; in [1] (BOTTOM -1.123012713, HILLSLOPE 2.407877124, MAX_EFFECT 92.83154122, TOP 98.62534766) it was 4.49; in [1] (BOTTOM -1.142129641, HILLSLOPE 1.640897748, MAX_EFFECT 81.18022329, TOP 100.0), 4.4; in [1] (BOTTOM -13.95110743, HILLSLOPE 2.091757253, MAX_EFFECT 73.91304348, TOP 74.65708324), 4.71; in [1] (BOTTOM -19.81350398, HILLSLOPE 1.3052719, MAX_EFFECT 84.15841584, TOP 92.57854766) it was 4.84. Besides, in experiment [2], the Percent Effect was -6.21%.
Take `CCN(CCN(C)C)c1nc(CCN)nc2sc(C)c(C)c12`: the PXC50 in [1] (BOTTOM 1.153434253, HILLSLOPE 1.801290913, MAX_EFFECT 65.59139785, TOP 100.0) was found to be 4.17; in [1] (BOTTOM 3.323089956, HILLSLOPE 2.865245269, MAX_EFFECT 53.13531353, TOP 100.0) it was 4.01; in experiment [1] (BOTTOM 7.056148009, HILLSLOPE 0.845689164, MAX_EFFECT 65.90909091, TOP 100.0), 4.25; in experiment [1] (BOTTOM 9.733141468, HILLSLOPE 1.108067768, MAX_EFFECT 69.89795918, TOP 94.34728341), 4.35; in experiment [1] (BOTTOM -2.908093481, HILLSLOPE 0.556623138, MAX_EFFECT 55.79710145, TOP 100.0), 4.03.
For `CN1CCc2nc(C3CCN(C(=O)CCC4CCCC4)CC3)ncc2C1`, the PXC50 in [1] (BOTTOM 0.534632588, HILLSLOPE 1.255840154, MAX_EFFECT 60.86956522, TOP 100.0) is 4.14; in [1] (BOTTOM 3.083112022, HILLSLOPE 1.565152708, MAX_EFFECT 54.7024952, TOP 100.0) it was 4.03; in experiment [1] (BOTTOM -8.837281555, HILLSLOPE 1.047429208, MAX_EFFECT 57.34767025, TOP 100.0), 4.14; in [1] (BOTTOM -19.84781307, HILLSLOPE 1.359990695, MAX_EFFECT 58.41584158, TOP 100.0) it was 4.22; in [1] (MAX_EFFECT 38.75598086) it was under 4. Moreover, the Percent Effect was -2.07% in [3]; 26.7% in experiment [4]; 7.92% in [2]; -1.28% in [5]; 5.51% in experiment [6]; -2.1% in experiment [7]. The Percent Effect in experiment [8] was 27.3% and 36.4% and 44%; in experiment [9], 6.68% and 6.76%; in experiment [10], 23.7%; in [11] it was 44.7%; in experiment [12], 34.6%; in experiment [13] it was -8.54%.

The values above are taken from ChEMBL document CHEMBL3988442, “University of Dundee, Small-Polar-MMV Screening Library” (2021).
